Test results as given in PubChem BioAssay (NCATS).
Results filed as inconclusive are left out. A number with no mark means an inactive call. Activity calls are given as the source filed them. Calls come from the whole dose curve.

Target: Vitamin D3 receptor (Homo sapiens) (UniProt P11473)
Assay: qHTS assay for small molecule antagonists of vitamin D receptor signaling (AID 588541);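 note: receptor activated by calcitriol during compound treatment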
Settings: HEK293T VDR-UAS-bla, beta-lactamase ratio, antagonist mode; series mostly up to 76.7 µM; activity change, negative = inhibition: at the top concentration
Source text: NIH Chemical Genomics Center [NCGC]
U.S. Environmental Protection Agency [EPA]
National Institutes of Environmental Health Sciences [NIEHS]
National Toxicology Program [NTP]
The Vitamin D receptor (VDR) is a member of nuclear hormone receptor superfamily and it plays a critical role in calcium homeostasis and bone metabolism. It plays a role in inducing cell differentiation, inhibiting cell growth and in thrombogenicity. So, VDR that mediates these effects represents a pharmacological target in prevention and treatment of hyperproliferative malignancies, such as cancer and psoriasis, cardiovascular, immunological, inflammatory and renal diseases etc.
NCGC Assay Protocol Summary
Using a beta-lactamase reporter-gene under control of Vitamin D receptor (VDR) response element, a cell-based assay [GeneBLAzer (VDR -UAS-bla assay developed by Invitrogen] was used to measure VDR ligands signaling. GeneBLAzer VDR -UAS-bla HEK293T cells were used with assay medium containing 2% charcoal-stripped FBS. The assay was performed in clear bottom black Greiner 1536-well plates. Library compounds were measured for their ability to inhibit the reporter gene activity. Compounds were screened in a titration series in 1536-well format. The fluorescence intensity (405 nm excitation, 460/530 nm emission) was measured using an EnVision plate reader. Data was normalized relative to 1-alpha,25-Dihydroxy vitaminD3 control (50 nM, 100%) and DMSO only wells (basal, 0%). Concentration-response titration points for each compound were fitted to the Hill equation yielding concentrations of half-maximal inhibition (IC50) and maximal response (efficacy) values.
qHTS protocol for VDR beta-lactamase assay in antagonist mode
[Step] [Parameter] [Value] [Description]
1. Reagent; 5 uL; 2000 cells/well
2. Incubation; 37 C for 5 hrs
4. Controls (DMSO); 23 nL,
5. Agonist (Stimulator); 1uL; 1-alpha,25-Dihydroxy vitaminD3 at 50 nM and 3 nM final concentrations
6. Incubation; 37 C for 16 hrs
7. Detection reagent; 1 uL of CCF4-dye
8. Incubation; RT for 2 hrs
9. Detection; Fluorescence; Envision plate reader
% is set by controls: 0 for no effect and ±100 for the full control effect.

Chain of Vitamin D3 receptor (Homo sapiens) (P11473 whole entry, looked up): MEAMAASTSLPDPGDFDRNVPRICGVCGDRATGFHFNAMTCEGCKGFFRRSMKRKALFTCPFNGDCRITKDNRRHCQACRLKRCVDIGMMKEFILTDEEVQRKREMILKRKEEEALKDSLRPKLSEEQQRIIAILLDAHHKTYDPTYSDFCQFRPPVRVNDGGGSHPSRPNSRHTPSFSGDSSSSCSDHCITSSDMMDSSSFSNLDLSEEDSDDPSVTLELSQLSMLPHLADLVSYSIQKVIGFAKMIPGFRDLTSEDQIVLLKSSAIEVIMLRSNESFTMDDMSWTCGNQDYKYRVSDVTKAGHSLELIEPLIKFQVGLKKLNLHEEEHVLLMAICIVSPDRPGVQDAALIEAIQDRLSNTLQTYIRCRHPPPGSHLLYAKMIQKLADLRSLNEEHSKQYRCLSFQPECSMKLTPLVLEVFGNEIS

Point of comparison: `c1ccc(P(c2ccccc2)c2ccccc2)cc1`, “activity change, negative = inhibition” value -1.97%. Against it:
- Cc1ccc(N)c(C)c1 — higher, 9.28%
- CCCC[N+](=O)[O-] — higher, 0.512%
- CC(C)(Cl)Cl — higher, 1.03%
- O=[N+]([O-])/C=C/c1ccccc1 — higher, 2.97%
- Brc1ccc(Oc2ccc(Br)cc2Br)c(Br)c1 — higher, -0.623%
- c1ccc(C2CO2)cc1 (stereo not given) — higher, -0.0691%
- Brc1cccc(-c2ccccc2)c1 — higher, -0.284%
- O=[N+]([O-])c1ccccc1CCl — lower, -3.98%
- ClC(Cl)(Cl)C(Cl)(Cl)Cl — higher, 3.93%
- O=P(OCCCl)(OCCCl)OCCCl — higher, 8.39%
- c1ccc(Nc2ccc(Nc3ccccc3)cc2)cc1 — lower, -10.5%
- C=C(C)CCl — lower, -2.4%
- C(CCOCC1CO1)COCC1CO1 (stereo not given) — higher, 5.94%
- CCOS(C)(=O)=O — higher, 0.0365%
- Cc1cc(C)cc(OP(=O)(Oc2cc(C)cc(C)c2)Oc2cc(C)cc(C)c2)c1 — higher, -0.806%
- C=CC(=O)OC — higher, 2.9%
- Nc1ccc(Cc2ccc(N)c(Cl)c2)cc1Cl — lower, -2.77%
- COc1ccc(C=O)cc1 — higher, 3.15%
- [O-][Cl+2]([O-])O — higher, 3.67%
- N#CCBr — lower, -2.87%
- CC(=O)NNc1ccccc1 — lower, -3.62%
- Nc1ccc2ccccc2c1 — lower, -10.2%
- Clc1ccc(C(c2ccccc2Cl)C(Cl)(Cl)Cl)cc1 (stereo not given) — lower, -8.87%
- O=C(O)CCl — higher, 2.63%
- Oc1cc(Cl)cc(Cl)c1 — higher, 3.34%
- N#CCc1ccccc1 — lower, -8.55%
- O=[N+]([O-])c1cc(Cl)c(Cl)c(Cl)c1 — higher, 1.7%
- C=C(Cl)CSC(=S)N(CC)CC — lower, -2.31%
- ClCCOCOCCCl — lower, -4.31%
- FC(Cl)(Cl)Cl — lower, -3.34%

With `Cc1ccc(OP(=O)(Oc2ccc(C)cc2)Oc2ccc(C)cc2)cc1` the outcome was “inactive”.
With `CCOP(=S)(OCC)Oc1nc(Cl)c(Cl)cc1Cl` the outcome was “inactive”.
With `O=c1ccc(=O)[nH][nH]1` the outcome was “inactive”.
For `Cc1ccc(N=C=O)cc1N=C=O`, the outcome was “inactive”.
In the case of `CC(C)[C@]12CC(=O)[C@H](C)[C@H]1C2`, the outcome is reported as “inactive”.
In the case of `O=[N+]([O-])c1c(Cl)c(Cl)c(Cl)c(Cl)c1Cl`, the outcome is reported as “inactive”.
With `Cc1cc(N=Nc2ccccc2C)ccc1N` the outcome was “inactive”.
`CCSC(=O)N1CCCCCC1` was tested, and the outcome was “inactive”.
`Nc1cc(Cl)cc(C(=O)O)c1Cl` was tested, and the outcome was “inactive”.
